Measured values as given in PubChem BioAssay AID1851 (National Center for Advancing Translational Sciences (NCATS), 2009).
Values joined by “and” are separate entries in the source; they are usually repeats but may differ in a detail not shown here. Equal values may be shown once. The whole screen tested about 16,000 compounds, of which about 4,000 (25%) were called active. Another 26% or so got no clear call; they are omitted. The call rests on the fitted dose curve; in most records, active means well fitted curve in the direction sought with a large enough effect; inconclusive means small, poorly fitted or top-dose-only effect, or effect the other way; inactive means no such curve, though single readings can be large or run the other way. These entries were drawn from the full list.

The molecules below were run against Cytochrome P450 2C9 (Homo sapiens) (UniProt P11712) (assay: Cytochrome panel assay with activity outcomes). Conditions: recombinant CYP, pro-luciferin dealkylation, luminescence, p450-cyp2c9; series mostly up to 57.1 µM; activity, negative = inhibition: at the top concentration.
On the % scale 0 is the no-effect control and ±100 the full control effect.

Chain of Cytochrome P450 2C9 (Homo sapiens) (P11712 whole entry, looked up): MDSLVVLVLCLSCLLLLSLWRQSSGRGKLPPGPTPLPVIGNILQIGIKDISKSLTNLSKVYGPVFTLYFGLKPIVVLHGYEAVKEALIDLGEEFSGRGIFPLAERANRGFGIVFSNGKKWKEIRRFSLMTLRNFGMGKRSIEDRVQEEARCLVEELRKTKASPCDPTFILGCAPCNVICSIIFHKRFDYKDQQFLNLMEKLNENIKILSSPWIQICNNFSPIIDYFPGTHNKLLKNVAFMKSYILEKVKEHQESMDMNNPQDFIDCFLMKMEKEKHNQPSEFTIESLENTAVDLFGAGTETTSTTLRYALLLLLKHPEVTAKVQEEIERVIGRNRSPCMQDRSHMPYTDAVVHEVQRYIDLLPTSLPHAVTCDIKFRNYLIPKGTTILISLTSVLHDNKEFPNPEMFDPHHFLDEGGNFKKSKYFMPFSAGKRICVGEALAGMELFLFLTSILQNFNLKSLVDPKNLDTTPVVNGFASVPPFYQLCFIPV

AC50, active:
Cc1ccc2cc(C)c3nnc(SCC(=O)NCc4ccco4)n3c2c1 15.8 µM
C=CCn1c(C)c(C(C)=O)c(N2CCN(c3ccccc3)CC2)nc1=S 12.6 µM
Cc1ccc(-n2c(C)cc(C(=S)N3CCOCC3)c2C)cc1C 11.2 µM
CCOc1ccc(C(=O)NC(=S)N(Cc2ccccc2)Cc2ccccc2)cc1 10 µM
CSc1cccc(NC(=O)Cn2cccc2)c1 20 µM
COC(=O)c1cc(NC(=O)N2c3ccccc3Sc3ccccc32)cc(C(=O)OC)c1 3.55 µM
Cn1cccc1C(=O)N1CCC2(CC1)CN(c1ccncc1)C2 5.01 µM
COc1ccc(C(=O)c2ccc(OC)c(OC)c2)cc1OC 11.2 µM
Cc1ccc(OCc2ccc(C(=O)Nc3nccs3)o2)cc1C 10 µM
Cc1cccc(N(CC(=O)NCCSCc2ccco2)S(=O)(=O)c2ccccc2)c1 4.47 µM
CCOC(=O)COc1c(OC)cc(Cl)cc1C1Nc2ccccc2C(=O)N1c1cccc(C)c1 (centres undefined) 0.708 µM
CO[C@H]1COC(=O)C/C=C\[C@H](C)[C@@H](OC)COC(=O)[C@@H](C)COC(=O)C/C=C\[C@@H]1C 2.51 µM
CCCC(C(=O)Nc1nccs1)c1ccccc1 (centres undefined) 12.6 µM
CCc1ccc(N(C(=O)c2csnn2)C(C(=O)NCc2ccccc2)c2ccco2)cc1 (centres undefined) 14.1 µM
Cc1nc(Sc2ccccc2)c(C#N)cc1-c1ccccc1 5.01 µM
O=S(=O)(Cc1cc(Oc2ccccc2)nc(-c2ccccc2)n1)c1ccccc1 0.891 µM
COc1ccc(C2C(C#N)=C(N)OC3=C2C(=O)CC(C)(C)C3)c([N+](=O)[O-])c1OC (centres undefined) 1 µM
COC(=O)[C@@]1(Cc2ccc(F)cc2)[C@H]2c3cc(C(=O)N4CCCC4)n(Cc4c(CO)[nH]cc(C)c4=O)c3C[C@H]2CN1C(=O)c1ccccc1 10 µM
COc1cccc(NC(=O)COC(=O)c2c3c(nc4ccccc24)CCC(C)C3)c1 (centres undefined) 11.2 µM
O=C(O)c1ccccc1-c1ccccc1C(=O)Nc1ccc2c(c1)Cc1cc(F)ccc1-2 2.51 µM
O=C(Nc1ccc(Cl)cc1)c1cnc(-c2ccccc2)nc1-c1ccccc1 0.794 µM
O=C1c2ccccc2C(=O)N1CCCCN(C(=O)c1ccc([N+](=O)[O-])cc1)c1ccc(Cl)cc1 1.78 µM
Cc1ccc(S(=O)(=O)NC(=O)c2cccn2C)cc1 15.8 µM
C[C@@H](C(=O)O)/C(=C/c1ccc2c(c1)OCO2)C(=O)O 2.51 µM
Cc1ccc(Cn2nc(C)c(NC(=O)c3cc(-c4ccco4)on3)c2C)cc1 12.6 µM
C=CCc1cc(C=O)cc(OC)c1OCc1ccc(Cl)cc1 8.91 µM
COc1ccc(Oc2ncc3nc(-c4cccs4)c(=O)n(Cc4cccc(OC)c4)c3n2)cc1 1 µM
Cc1cc(Cl)ccc1OC(C)C(=O)Nc1ccc(S(=O)(=O)Nc2cnc3ccccc3n2)cc1 (centres undefined) 0.631 µM
CCOC(=O)C(C)Sc1ncc(OC)c(Sc2ccc(Cl)cc2)n1 (centres undefined) 2.51 µM
COc1cc(N=c2ssnc2Cl)cc(OC)c1OC 6.31 µM
CCOC(=O)c1cnc2ccc(C)cc2c1Sc1ccccc1C(=O)OC 1.41 µM
COc1cc(/C=C2/C(=N)N3C=CSC3=NC2=O)ccc1OCCCOc1ccccc1C 0.708 µM

activity, negative = inhibition, inactive:
CC(C)[C@](N)(C(=O)O)c1ccccc1 -6.77% [at 11.4 µM]
Cc1nc2cnc(N3CCNCC3)nc2n(Cc2cccs2)c1=O 0.901%
Fc1cccc(F)c1C(Nc1nncs1)Nc1nncs1 -6.71% [at 11.4 µM]
COc1ccc(CC(=O)NCCN2CCCC2)cc1 8.79%
O=C(c1cccc(F)c1)N1CCC[C@@]2(CCN(C(c3ccccc3)c3ccccc3)C2)C1 8.73%
O=C(O)CSc1sc(=S)sc1SCC(=O)O -27.2%
O=c1c(-c2ccc(Cl)cc2)nc2cncnc2n1Cc1ccccc1Cl -22.7%
C/C(CC/C(C)=N/O)=N/O -9.93% [at 11.4 µM]
O=C(SCc1cccc2ccccc12)c1ccc(Cl)cc1 -1.66% [at 11.4 µM]
Cc1ccc(C)c(-n2c(Cc3cc(=O)[nH]c(=O)[nH]3)nnc2SCC(=O)NCC2CCCO2)c1 (centres undefined) -15.2%
Cc1ccc(C(=O)NN2CCOCC2)cc1 -10.7%
Cc1cnc(CNc2nc(-c3ccc(C(=O)N(C)C)cc3)nc3ccccc23)cn1 6.85% [at 2.29 µM]
CN[C@H](CC(=O)O)C(=O)O 11.3%
CC1CC(C)CN(C(=O)CSc2nnc(CSc3ncccn3)n2C)C1 (centres undefined) -14.4%
CCOC(=O)N1CCN(C(=O)c2ccc(NC(C)=O)cc2)CC1 -29.4%
CCCN(C/C=C\I)[C@@H]1CCc2cccc(O)c2C1 -11.2%
O=C(c1ccccc1)[C@H](Nc1ccc2ccccc2c1)c1ccccc1 -6.81% [at 11.4 µM]
Cc1ncc(COP(=O)(O)O)c(C)c1O 5.34% [at 11.4 µM]
O=S(=O)(O)c1ccc(-c2nnc(-c3ccccn3)nc2-c2ccc(S(=O)(=O)O)o2)o1 -9.22% [at 11.4 µM]
CC(=O)c1[nH]c(C)c(C(C)=O)c1C -32.9%
CCNc1ncc2nc(-c3ccc(Cl)cc3)c(=O)n(C)c2n1 -25.8%
CO[C@H]1COC(=O)C/C=C\[C@H](C)[C@H](OC)COC(=O)[C@@H](C)COC(=O)C/C=C\[C@@H]1C -5.38% [at 11.4 µM] and 5.78% [at 11.4 µM]
C[C@H]1[C@H](C)OC(=O)C[C@H](O)C[C@H](O)C[C@H](O)CC[C@H](O)[C@H](O)CC(=O)C[C@H](O)[C@H](C(=O)O)[C@H](O)C[C@H](O[C@@H]2O[C@@H](C)[C@H](O)[C@@H](N)[C@@H]2O)C=CC=CC=CC=CCCC=CC=C[C@@](C)(O)[C@H]1O 14.1% [at 11.4 µM]
Cc1cccc(C)c1NC(=O)C(c1ccccc1)N1CCC1=O (centres undefined) 5.54%
O=C(Nn1cnc2ccccc2c1=O)c1ccc(F)cc1Cl 13.4%
c1ccc(CNc2ncnc3ccc(-c4cccnc4)cc23)cc1 8.31% [at 2.29 µM]
CC(C)NC[C@@H](O)c1ccc(O)c2ncccc12 11% [at 11.4 µM]
O=C(Nc1cccc(F)c1)N1CC[C@@]2(CCCN(C(=O)c3cc(C(F)(F)F)cc(C(F)(F)F)c3)C2)C1 6.64%
CCc1cc2cc(C)c(C)cc2nc1SCC(=O)NNC(=O)c1ccco1 2.57%
CC(=O)Nc1ccc2c(c1)OCCO2 -11.3%
CCN=C(N)CSS(=O)(=O)O -1.49% [at 11.4 µM]
N=C(N)SCCSC(=N)N -1.93% [at 11.4 µM]
CN(C)c1ncc2nc(-c3ccc(F)cc3)c(=O)n(CCc3ccccc3)c2n1 -21.6%
COCC(=O)N1CCC2(CCCN(C(=O)Nc3cccc(F)c3)C2)CC1 -2.36%
Clc1ccccc1C(Nc1cnccn1)Nc1cnccn1 1.92% [at 11.4 µM]
C[C@@H]1C[C@H](OC(=O)[C@@H](O)c2ccccc2)CC(C)(C)N1C 14.4% [at 25.6 µM]
Cc1ccc(CCN2CC(C(=O)NCCN3CCCCCC3)CC2=O)cc1 (centres undefined) -28.6%
Cc1ccc(CCN2CC(C(=O)NCCN3CCOCC3)CC2=O)cc1 (centres undefined) -10.2%
COc1ccc2[nH]cc(CCNc3cc(-c4ccccc4C)ncn3)c2c1 -17.1% [at 2.29 µM]
O=C(O)c1cccnc1SCC(=O)N1CCCCCC1 -1.58%
C/C(=N\NC(=O)c1cccc(Cl)c1)c1cccc(NC(=O)C(C)C)c1 -1.8%
CN(C)Cc1c[nH]c2nc[nH]c(=O)c12 4.29% [at 11.4 µM]
c1cncc(CNc2cc(-c3ccoc3)ncn2)c1 2% [at 2.29 µM]
C/C(CCN1CCc2nc(-c3ccccc3)c(-c3ccccc3)cc2C1)=N\OC[C@@H](O)COCc1ccco1 -7.86% [at 11.4 µM]
CN(CC(=O)O)CC(=O)O -7.68% [at 11.4 µM]
O=C(c1ccco1)N1CCC2(CCCN(Cc3ccccc3)C2)CC1 -28.9%
CO[C@@H]1COC(=O)C/C=C\[C@@H](C)COC(=O)[C@H](COCc2ccccc2)NC(=O)C/C=C\[C@H]1C -9.13% [at 11.4 µM]
COc1ccccc1/C=C/C=N/N1CCN(Cc2cccc3ccccc23)CC1 25.5%
COc1ccc(-c2nc3cnc(OC)nc3n(C)c2=O)cc1 0.455%
O=C(CSC1=NCCN1)Nc1ccccc1 2.48% [at 11.4 µM]
CC(=O)NCCNc1ncncc1-c1ccccc1C(F)(F)F -11.4% [at 2.29 µM]
O=C(O)Cc1c(O)ccc2ccccc12 -24.2% [at 11.4 µM]
O=C(Nc1ccccc1)N[C@H]1C[C@H](C(=O)O)Nc2cc(Cl)cc(Cl)c21 -19.5%
O=S(=O)(c1ccc(F)cc1)N1CCCC(CO)C1 (centres undefined) -17.2%
CC(C)C(=O)N[C@@H]1CCCN1C(=O)/C=C\c1ccccc1 -11.6% [at 11.4 µM]
COc1ccc(C(N)=O)cc1NC(=O)c1cccc(F)c1 -18.9%
FC(F)(F)c1ccccc1-c1nc(NCc2cccs2)c2ccccc2n1 -25.9% [at 2.29 µM]
